Reference: PubChem BioAssay (Tox21)
Results filed as inconclusive are left out. Active and inactive are the calls of the source. Calls come from the whole dose curve; as a rule, active = well fitted activation curve with a large enough effect in the repeat runs; inconclusive = weak or mixed curves, or effect the other way; inactive = no such curve, though single readings can be large or run the other way.

Experiment: qHTS assay to identify small molecule agonists of the retinoic acid receptor (RAR) signaling pathway (AID 1159553)
Conditions: C3RL4 RARE luciferase reporter, agonist, 6 h; series mostly up to 73.3 µM; activation: at the top concentration
Text: National Center for Advancing Translational Sciences [NCATS] NIH Chemical Genomics Center [NCGC] U.S. Environmental Protection Agency [EPA] National Institutes of Environmental Health Sciences [NIEHS] National Toxicology Program [NTP] Assay overview: All-trans Retinoic acid (atRA) is the potent natural metabolite of retinol and plays an important role in normal embryonic development and maintenance of cellular phenotype in adult animals. atRA is the activating ligand for the retinoic acid receptors (RARs) which form heterodimers with retinoid X receptors (RXRs) on the retinoic acid response element (RARE). Through activation of the RAR/RXRs nuclear receptors, atRA regulates the transcription of a large number of protein-coding genes and regulatory RNAs. Intracellular levels of atRA are controlled by the retinol signaling pathway (RSP) that regulates the biosynthesis and catabolism of atRA to maintain physiological levels. Chemicals that interfere with the RSP can cause abnormal intracellular levels of atRA and therefore are potential developmental toxicants. To assess compounds for the potential adverse effect on embryonic development through interfering with retinol signaling, a cell-based RARE luciferase reporter gene assay was used. C3RL4 cell line (OARSA/CFSAN/FDA, Laurel, MD) was used to screen Tox21 10K compound library for identifying activators of the RSP.
Assay Protocol Summary: C3RL4 cells were seeded at 1,000/well in 5 uL of assay medium into white solid 1,536-well tissue culture plates (Greiner Bio-One North America Inc. Monroe, NC) using a Multidrop Combi (Thermo Scientific, Waltham, MA) dispenser. After incubation at 37 C and 5% CO2 for an overnight, 23 nL of compounds dissolved in DMSO, positive control or DMSO only were transferred by a Pintool station (Kalypsys, San Diego, CA). After 6 hr incubation at 37 C and 5% CO2, 5 uL of Amplite Luciferase reagent (AAT Bioquest Inc. Sunnyvale, CA) was added to each assay plate using a Flying Reagent Dispenser (FRD) (Aurora Discovery, San Diego, CA). Luminescence was quantified on a ViewLux plate reader (PerkinElmer, Waltham, MA) after 30 min incubation at room temperature.
% is set by controls: 0 for no effect and ±100 for the full control effect; potency is the fitted concentration of half-maximal effect.

Which “activation” value does the source give for `Clc1cc(Cl)c(-c2cc(Cl)c(Cl)cc2Cl)cc1Cl` here?
The value was -2.11% (inactive).

With `O=C(CCCCl)c1ccc(F)cc1` as the molecule, how does the Potency read?
The Potency was 26.6 µM (active).

With `O=c1[nH]c2cc(Cl)ccc2n1C1CCNCC1` as the molecule, how does the “activation” value read?
The value was -0.701% (inactive).

Which “activation” value does the source give for `CCN(CC)C(=O)N[C@@H]1C=C2c3cccc4[nH]cc(c34)C[C@@H]2N(C)C1` here?
Its value is 0.742% (inactive).

For `CCCCCCC[CH2][Sn]([Cl])([Cl])[CH2]CCCCCCC`, which “activation” value is on record?
The value was 3.8% (inactive).

With `COC(=O)C(C)N(C(=O)c1ccco1)c1c(C)cccc1C` (stereo not given) as the molecule, how does the “activation” value read?
The value was -3.99% (inactive).

Which “activation” value does the source give for `CCCCN(CCCC)C(=S)S` here?
Its value is 3.26% (inactive).

Which “activation” value does the source give for `C=CCOC(=O)c1ccccc1N` here?
The value was 3.16% [at 94.8 µM] (inactive).

Which “activation” value does the source give for `CC(C)Br` here?
The value was 0.615% (inactive).

With `COc1ccc(Cc2nccc3cc(OC)c(OC)cc23)cc1OC` as the molecule, how does the “activation” value read?
Its value is -6.65% (inactive).

Which “activation” value does the source give for `CC(C)NCC(O)c1ccccc1Cl` (stereo not given) here?
The value was 1.95% (inactive).

For `O=[N+]([O-])c1ccc(CCl)cc1`, which “activation” value is on record?
The value was -0.615% (inactive).

For `C#CCC1=C(C)C(OC(=O)C2C(C=C(C)C)C2(C)C)CC1=O` (stereo not given), which “activation” value is on record?
Its value is 1.89% (inactive).

With `O=C(O)CCCCCCNC1c2ccccc2CCc2ccccc21` as the molecule, how does the “activation” value read?
Its value is 0.0526% (inactive).

Which “activation” value does the source give for `Nc1ccccc1-c1ccccc1` here?
The value was 9.94% (inactive).

For `O=NN(CCO)CCO`, which “activation” value is on record?
The value was -1.64% (inactive).

With `CCO/N=C(\CC)C1=C(O)CC(c2c(C)cc(C)cc2C)CC1=O` (stereo not given) as the molecule, how does the “activation” value read?
Its value is -3.08% (inactive).

For `O=[N+]([O-])[O-].[Tl+]`, which “activation” value is on record?
Its value is -5.56% [at 94.8 µM] (inactive).

For `Cc1c([N+](=O)[O-])cc2c(c1[N+](=O)[O-])C(C)(C)CC2(C)C`, which “activation” value is on record?
Its value is -1.62% (inactive).

Which “activation” value does the source give for `CC(Cc1ccccc1)N(C)Cc1ccco1` (stereo not given) here?
The value was 0.749% (inactive).

For `Nc1nc(N)c(N)c(N)n1`, which “activation” value is on record?
Its value is -0.245% [at 94.8 µM] (inactive).

For `C[C@]12CC[C@H]3[C@@H](CCC4=CC(=O)CC[C@@H]43)[C@@H]1CC[C@@H]2OC(=O)CCc1ccco1`, which “activation” value is on record?
The value was -12.3% (inactive).

For `CC(C)N(C(=O)SC/C(Cl)=C/Cl)C(C)C`, which “activation” value is on record?
Its value is -5.21% [at 94.8 µM] (inactive).

With `COP(=O)(OC)Oc1ccc([N+](=O)[O-])cc1` as the molecule, how does the “activation” value read?
Its value is 0.299% (inactive).

Which “activation” value does the source give for `N#Cc1c2ccccc2cc2ccccc12` here?
The value was -1.59% (inactive).

Which “activation” value does the source give for `CC1=C2C[C@H]3[C@@H](CC=C4C[C@@H](O)CC[C@@]43C)[C@@H]2CC[C@]12O[C@@H]1C[C@H](C)CN[C@H]1[C@H]2C` here?
Its value is -3.93% (inactive).

For `CCCCC(CC)COC(=O)c1ccccc1C(=O)OCC(CC)CCCC` (stereo not given), which “activation” value is on record?
Its value is -0.23% (inactive).

Which “activation” value does the source give for `CC(C)(C)c1ccc(OP(=O)(Oc2ccccc2)Oc2ccccc2)cc1` here?
Its value is -3.33% [at 94.8 µM] (inactive).

For `CNC(=O)Oc1cc(C)cc(C(C)C)c1`, which “activation” value is on record?
The value was -5.78% (inactive).

Which “activation” value does the source give for `CCOP(=S)(OCC)SC(CCl)N1C(=O)c2ccccc2C1=O` (stereo not given) here?
The value was 0.564% (inactive).

For `CCCCCON=O`, which “activation” value is on record?
The value was -0.475% [at 94.8 µM] (inactive).

With `c1cc[n+]2c(c1)-c1cccc[n+]1CC2` as the molecule, how does the “activation” value read?
Its value is 0.201% (inactive).

Which “activation” value does the source give for `ClSC(Cl)(Cl)Cl` here?
Its value is 0.308% (inactive).

With `CN1C(=O)[C@@H](NC(=O)c2cc3ccccc3[nH]2)N=C(c2ccccc2)c2ccccc21` as the molecule, how does the “activation” value read?
The value was 1.87% (inactive).

With `O=S(=O)(O)F` as the molecule, how does the “activation” value read?
Its value is -3.56% [at 94.8 µM] (inactive).

Which “activation” value does the source give for `CCNc1nc(NC(C)C(C)C)nc(SC)n1` (stereo not given) here?
The value was -0.209% (inactive).

For `ClC1(Cl)C2(Cl)C3(Cl)C4(Cl)C(Cl)(Cl)C5(Cl)C3(Cl)C1(Cl)C5(Cl)C24Cl` (stereo not given), which “activation” value is on record?
Its value is -1.6% (inactive).

With `NC(=O)C(Cl)Cl` as the molecule, how does the “activation” value read?
The value was -0.293% (inactive).

Which Potency does the source give for `Cc1cc(C2CC2)nc(Nc2ccccc2)n1` here?
The Potency was 19.3 µM (active).

For `CSSC`, which “activation” value is on record?
The value was 0.206% [at 94.8 µM] (inactive).
